Sampled rows, rich in hits. Any-hit rate of the full collection: about 1.9%.
TsaE inh – YjeE (TsaE) inhibition, E. coli | P0AF67 | purified YjeE enzyme, qHTS inhibition assay | Potency, µM | 71,000 tested, 0.05% active | AID 605
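Purified YjeE (10 uM) with BODIPY Texas Red-labeled ADP probe (2 uM); compounds pin-transferred, 15 min at room temperature. Binding inhibition read as decreased fluorescence polarization; ADP titration as control.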
Hsp90 Hop PPI – changes Hsp90-Hop TPR2A binding signal, up or down; AlphaScreen TPR2A-His6 binding biotin-Hsp90 C-terminal peptide; Potency, µM (doses to about 57 µM), without a hit: at the highest dose activity change, negative = inhibition; 71,000 tested, 0.44% active; active means well fitted curve in either direction with a large enough effect; inconclusive means small, poorly fitted or top-dose-only effect, or another doubt; further: potency means the concentration at half of the fitted maximal effect; on the % scale 0 is the no-effect control and ±100 the full control effect
BRCT inh green – inhibitors of human BRCA1 BRCT-phosphoprotein interaction (green fluorophore); P38398; BRCA1 BRCT-phosphopeptide binding, green fluorescence polarization; Potency, µM (top dose mostly 76.9 µM), without a hit: at the top dose activity change, negative = inhibition, actives largely listed as inhibitors; 75,000 tested, 0.05% active; AID 875;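 further: potency means the concentration at half of the fitted maximal effect; plate controls were peptide without protein for full effect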
Target sequence (P38398 whole entry, looked up): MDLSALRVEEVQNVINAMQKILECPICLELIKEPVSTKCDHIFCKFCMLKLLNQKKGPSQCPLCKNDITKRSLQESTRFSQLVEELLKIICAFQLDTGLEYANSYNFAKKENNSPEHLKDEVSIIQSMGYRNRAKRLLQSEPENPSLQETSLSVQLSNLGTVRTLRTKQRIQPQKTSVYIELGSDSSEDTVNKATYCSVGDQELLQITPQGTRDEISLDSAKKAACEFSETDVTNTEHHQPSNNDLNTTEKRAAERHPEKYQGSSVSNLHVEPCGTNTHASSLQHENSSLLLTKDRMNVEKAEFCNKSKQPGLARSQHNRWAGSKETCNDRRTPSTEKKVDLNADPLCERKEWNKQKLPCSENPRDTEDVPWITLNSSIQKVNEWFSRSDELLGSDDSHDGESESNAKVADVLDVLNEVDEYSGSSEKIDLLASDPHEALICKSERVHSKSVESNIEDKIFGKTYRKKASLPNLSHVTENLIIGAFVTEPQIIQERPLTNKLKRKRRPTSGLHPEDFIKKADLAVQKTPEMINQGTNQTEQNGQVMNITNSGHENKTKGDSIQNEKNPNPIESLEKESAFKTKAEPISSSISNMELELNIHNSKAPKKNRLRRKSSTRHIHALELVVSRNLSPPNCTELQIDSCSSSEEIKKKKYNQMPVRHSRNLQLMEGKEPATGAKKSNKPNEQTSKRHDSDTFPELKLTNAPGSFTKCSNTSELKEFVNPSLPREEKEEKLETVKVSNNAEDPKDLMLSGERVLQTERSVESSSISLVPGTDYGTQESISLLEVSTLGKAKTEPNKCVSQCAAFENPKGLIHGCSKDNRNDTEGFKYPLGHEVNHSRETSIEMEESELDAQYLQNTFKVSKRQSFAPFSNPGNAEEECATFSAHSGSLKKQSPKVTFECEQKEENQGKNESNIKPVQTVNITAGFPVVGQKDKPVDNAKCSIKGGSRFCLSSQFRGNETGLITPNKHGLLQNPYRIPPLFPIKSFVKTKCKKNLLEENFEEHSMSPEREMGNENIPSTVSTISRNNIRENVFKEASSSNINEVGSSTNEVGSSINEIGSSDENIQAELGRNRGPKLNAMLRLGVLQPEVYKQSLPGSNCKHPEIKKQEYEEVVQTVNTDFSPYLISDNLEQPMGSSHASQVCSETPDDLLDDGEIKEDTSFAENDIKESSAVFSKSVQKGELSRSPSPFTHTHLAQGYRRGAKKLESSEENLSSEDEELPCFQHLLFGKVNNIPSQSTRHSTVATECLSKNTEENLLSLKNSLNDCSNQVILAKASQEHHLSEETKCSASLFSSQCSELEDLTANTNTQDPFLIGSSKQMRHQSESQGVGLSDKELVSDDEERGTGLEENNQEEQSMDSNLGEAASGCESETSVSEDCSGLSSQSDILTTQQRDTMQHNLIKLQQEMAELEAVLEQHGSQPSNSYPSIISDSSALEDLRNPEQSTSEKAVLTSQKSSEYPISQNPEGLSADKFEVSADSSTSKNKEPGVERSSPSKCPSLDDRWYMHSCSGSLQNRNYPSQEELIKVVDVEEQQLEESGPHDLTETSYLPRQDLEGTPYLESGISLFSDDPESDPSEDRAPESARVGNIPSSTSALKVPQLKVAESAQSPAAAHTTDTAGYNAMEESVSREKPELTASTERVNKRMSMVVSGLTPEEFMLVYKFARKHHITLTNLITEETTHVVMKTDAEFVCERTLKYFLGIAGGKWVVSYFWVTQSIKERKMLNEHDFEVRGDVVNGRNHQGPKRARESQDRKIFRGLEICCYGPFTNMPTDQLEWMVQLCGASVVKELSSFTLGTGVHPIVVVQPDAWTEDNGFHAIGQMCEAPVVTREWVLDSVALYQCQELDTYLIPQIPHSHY
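Compounds were incubated for 12 min at room temperature with a complex of 100 nM fluorescein-tagged pBACH1 decapeptide and 250 nM His-tagged BRCT protein. Buffer was phosphate pH 7.3 with EDTA, DTT and Tween 20. Disruption of binding lowers the polarization signal.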
BRCT inh red – BRCT-phosphoprotein interaction inhibition (red fluorophore); BRCT-phosphopeptide binding, red fluorescence polarization; 75,000 tested, 0.03% active; Potency, µM (doses to about 76.9 µM), for inactives: at the highest dose activity change, negative = inhibition, actives largely listed as inhibitors; further: on the % scale 0 is the no-effect control and ±100 the full control effect
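Rhodamine-labelled pBACH1 10-mer (100 nM) bound to BRCT domain (100 nM) at pH 7.3; compounds incubated 12 min room temperature, polarization read. Free peptide defines full inhibition; unlabelled decapeptide titrated as control.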
DNA Pol III inh – inhibitors of bacterial DNA polymerase III holoenzyme; reconstituted DNA polymerase III holoenzyme replication, biochemical; Potency, µM (top dose mostly 57.1 µM), without a hit: top-dose activity change, negative = inhibition; 71,000 tested, 0.25% active; further: potency means the concentration at half of the fitted maximal effect; on the % scale 0 is the no-effect control and ±100 the full control effect
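Reconstituted *E. coli* holoenzyme (0.35 nM Pol III, 1 nM beta, 154 nM SSB, 2 nM primase) was preincubated with compound for 15 min at RT. Synthesis on 1.4 nM ssM13Gori ran 35 min, then was stopped with PicoGreen/EDTA and read as dsDNA fluorescence.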
15-hLO inh – 15-hLO (ALOX15) enzyme inhibition; P16050; purified 15hLO-1, xylenol orange hydroperoxide absorbance; Potency, µM (titrated, usually from 57.1 µM), for inactives: at the highest dose activity change, negative = inhibition, actives largely listed as inhibitors; 74,000 tested, 1.4% active; further: potency means the concentration at half of the fitted maximal effect; on the % scale 0 is the no-effect control and ±100 the full control effect; nearly all actives have a fitted effect of over 55% in size
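40 nM 15hLO-1 + cpd, 15 min RT; start w/ 50 uM AA (final), 6 min RT; stop/detect w/ 200 uM XO + 300 uM Fe(II) in 50 mM H2SO4, 30 min; A573/A405. Buffer 25 mM Hepes pH 7.5, 0.01% Triton X-100. No-enzyme wells as negative control.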
* = called active by the depositor; i = inactive; u = inconclusive; x = no result given; [ ] = another dose, or the depositor's remark. Unless noted, the call rests on the fitted dose curve; in most records, active means well fitted curve in the direction sought with a large enough effect; inconclusive means small, poorly fitted or top-dose-only effect, or another doubt; inactive means no such curve, though single readings can be large; an effect the other way counts as inactive or inconclusive.

SMILES	TsaE inh	Hsp90 Hop PPI	BRCT inh green	BRCT inh red	DNA Pol III inh	15-hLO inh
CC(=O)Oc1ccc(N(C(C)=O)S(=O)(=O)c2cccs2)cc1	i	0%	0%	0%	-2%	9%
c1ccc2sc(SN3CCOCC3)nc2c1	i	-3%	-1%	-1%	-4%	2µM*
C=CCOC(=O)C1=C(C)NC(SCC(=O)NC(=O)OCC)=C(C#N)C1c1cccnc1 (configuration not stated)	i	0%	3%	1%	-7%	-23%
C=CC(C1=CC(=O)C(OC)=CC1=O)c1ccccc1 (configuration not stated)	x	x	-7%[3.08 µM]	-1%	x	3.2µM*
O=C1C=CC(=O)c2c(O)c(Cl)c(Cl)c(O)c21	x	x	u	u	x	1µM*
CCn1c(CSc2nnc(-c3cccnc3)n2-c2ccccc2C)nc2cc(C(=O)O)ccc21	79µM*	-8%	0%	25µM*	-2%	-21%
O=C(Nc1nc(-c2ccc3c(c2)OCO3)cs1)C1COc2ccccc2O1 (configuration not stated)	i	2%	-1%	1%	-7%	u
Oc1c(Cl)ccc(Cl)c1Cl	i	-3%	0%	0%	-4%	-2%
COc1ccccc1CNc1ccnc(-c2ccccc2CN(C)C)n1	i	-3%	-1%	0%	-4%	19%
O=C(Nc1nc(-c2ccccn2)cs1)C1COc2ccccc2O1 (configuration not stated)	i	16µM*	-1%	-1%	-1%	40%
Cn1c(/N=C/c2c(O)ccc3ccccc23)nc2ccccc21	i	-11%[11 µM]	0%	-1%	-8%[11.4 µM]	4µM*
CCCCCc1cc(O)c2c(C)cc(=O)oc2c1	i	-2%[11 µM]	-5%	1%	3%[11.4 µM]	-6%[11.4 µM]
Nc1cccc2cc(S(=O)(=O)Nc3ccc(C(=O)O)cc3)ccc12	i	-11%[11 µM]	1%[15.4 µM]	1%[15.4 µM]	-11%[11.4 µM]	5%[11.4 µM]
COc1nc(Nc2ccc(O)cc2)nc(OC(C(F)(F)F)C(F)(F)F)n1	i	6%	-3%	-3%	2%	25µM*
Cc1ccc(Oc2ccc(NC(=O)c3ccco3)cc2)cc1	i	27%	4%	-1%	6%	u
O=C(c1cnccn1)N1CCc2ccccc21	i	-4%	-1%	-1%	u	16µM*
Cn1c(=O)c(CCc2ccccc2)nc2cnc(N3CCNCC3)nc21	i	-10%	-1%	-3%	-2%	-17%
CCOc1ccc(CNc2ccc(N3CCCC3)cc2)cc1	i	u	2%	-3%	-7%	3.2µM*
COc1ccc(OC)c2c(=S)c3ccccc3[nH]c12	i	-16%	-5%	-1%	-17%	10µM*
N#CC1=C(N)OC2=C(C(=O)CCC2)C12CCN(C(=O)OCc1ccccc1)CC2	i	-2%	2%	-1%	-1%	25µM*
CCN1CCN(C(=O)N[C@H](C(=O)N[C@@H]2C(=O)N3C(C(=O)O)=C(CSc4nnnn4C)CS[C@@H]23)c2ccc(O)cc2)C(=O)C1=O	i	-2%[26 µM]	-3%[34.4 µM]	0%[34.4 µM]	-3%[25.6 µM]	11%[25.6 µM]
CC(=O)N(C(C)=O)c1ccc2nc(C)[nH]c(=O)c2c1	i	-3%	-1%	1%	6%	-2%
COc1ccc(C(=O)[C@H]2[C@H]3[C@@H](C(=O)[C@@H]4OC[C@H]3O4)[C@H]3C=Cc4ccccc4N32)c(OC)c1	i	u	x	x	0%	x
O=C(Nc1ccccc1)N1CCN(Cc2ccc3c(c2)OCO3)CC1	i	-2%[2.3 µM]	-3%	1%	-4%	-1%
O=C(Nc1cccc(Oc2ccc3c(c2)C(=O)NC3=O)c1)c1ccco1	i	-8%	-1%	2%	-16%	16µM*
SMILES	TsaE inh	Hsp90 Hop PPI	BRCT inh green	BRCT inh red	DNA Pol III inh	15-hLO inh
S=c1ccss1	x	x	-2%	2%	x	7.9µM*
O=C(c1cc(-c2cccs2)on1)N1CCc2ccccc2C1	i	19%	1%	1%	-3%	-9%
COc1ccc(CNc2cc(-c3ccccc3OC)ncn2)c(OC)c1	i	-12%	-2%	0%	2%	25µM*
CNc1cc(-c2ccccc2CN(C)C)ncn1	i	2%	-3%	-1%	1%	15%
C[C@@]12CCC(=O)C=C1CC[C@H]1[C@H]3CC[C@](O)(C(=O)CO)[C@]3(C)CC[C@@H]12	i	-9%	x	x	-6%	x
O=c1cc(-c2cc(O)c(O)c(O)c2)oc2cc(O)cc(O)c12	x	x	-1%	0%	x	2.5µM*
COc1cccc(C=Nc2ccc3c(c2)OCCO3)c1O	i	-5%	-2%	-3%	-4%	-4%
O=C(O)Cn1c(=O)oc2cc(S(=O)(=O)NC3CCCCC3)ccc21	i	0%	0%	0%	-7%	-6%
COc1cc([C@H](O)CO)ccc1O	i	-3%	-1%	1%	-8%	-3%
CCCSC1=N/C(=C\C=C\c2ccco2)C(=O)S1	i	-27%	-10%	-30%	1.3µM*	2.5µM*
CC(=NCCCn1ccnc1)C1=C(O)c2ccccc2C1=O	i	13µM*	-2%	-2%	-6%	17%
CCCCCC/C=C\CCCCCCCc1cccc(O)c1C(=O)O	x	x	-3%[3.08 µM]	0%	x	1.6µM*
O=C(CCc1ccc(O)cc1)c1c(O)cc(O)cc1O[C@@H]1O[C@@H](CO)[C@@H](O)[C@@H](O)[C@H]1O	i	u	x	x	-3%	x
COc1ccc2[nH]cc(CCNc3cc(-c4cccnc4)ncn3)c2c1	i	-16%	-3%	-2%	-3%	20µM*
Cc1ccc(S(=O)(=O)Nn2c(C)ccc2C)cc1	i	-9%	0%	1%	-4%	20µM*
CSCSC1=C(C#N)C(c2ccccc2Cl)C(C(C)=O)=C(C)N1 (configuration not stated)	i	23%	-2%	0%	-1%	25µM*
CCCC(=O)NCCc1c2n(c3ccc(OC)cc13)Cc1ccccc1-2	i	-15%	-2%	-2%	2%	-25%
